Inconclusive results are not listed. Activity calls are given as the source filed them. Calls follow the shape of the dose curve; as a rule, active = well fitted curve in the direction sought with a large enough effect; inconclusive = small, poorly fitted or top-dose-only effect, or another doubt; inactive = no such curve, though single readings can be large; an effect the other way counts as inactive or inconclusive.
Legend:
[1] = Cellular Toxicity (caspase-3) NIH 3T3 (AID 666);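 also: caspase signal read after 16 h compound exposure; 0% = DMSO basal and 100% = 100 µM tamoxifen stimulation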
How it was run: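 Mouse NIH 3T3 fibroblasts (1000 cells/well) were treated with compound for 16 hr at 37°C in complete medium; caspase-3/7 activity was read by Caspase-Glo luminescence. Normalized to DMSO and 100 uM tamoxifen; AC50 from Hill fits.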

[2] = Cellular Toxicity (caspase-3) Renal Proximal Tubule (AID 667); conditions: renal proximal tubule cells; at 91.7 µM (top of the series), primary cells freshly taken from rat, solvent-only wells 0%, staurosporine 100% unless noted;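 also: cells exposed to compound for 16 hours at 37 °C before detection; 0% = DMSO basal and 100% = 10 µM staurosporine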
How it was run: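 Caspase 3/7 activation measured by luminescent aminoluciferin release in primary rat proximal tubule cells after 16 hr compound exposure at 37 °C. AC50 from Hill-fitted concentration-response, scaled between DMSO and 10 uM staurosporine.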

[3] = Cell Viability - LYMP2-001 (AID 921);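 also: 0% = DMSO only and full inhibition = tetraoctylammonium bromide control wells; nearly all actives have a fitted effect of over 70% in size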
How it was run: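 Cellular ATP loss read by luciferase luminescence after 24 h compound exposure at 37 C in complete medium. LYMP2-001 lymphoblastoid cells, 2500/well; qHTS concentration-response data fitted with Hill equation for AC50.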

[4] = MultiTox-Fluor Cytotoxicity Assay - LYMP1-001 - Live Cells (AID 947);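 also: 0% = DMSO only and full inhibition = tetraoctylammonium bromide control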
[5] = Cell Viability - LYMP1-002 - Assay at 16 hr (AID 948);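 also: 0% = DMSO alone and full effect = 92 µM tetraoctylammonium bromide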
How it was run: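 ATP luminescence (CellTiter-Glo) was measured after 16 hr compound exposure at 37 C of 2500 lymphoblastoid LYMP1-002 cells per well. Concentration-response curves were fitted with the Hill equation to give AC50.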

[6] = MultiTox-Fluor Cytotoxicity Assay - LYMP1-002 - Live Cells (AID 955); also: % is scaled to controls: 0 for no effect and ±100 for the full control effect
How it was run: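 Human lymphoblastoid LYMP1-002 cells, 2500/well in complete medium, rested 5 hr at 37 C, then exposed to compounds for 16 hr at 37 C. Live-cell protease cleavage of GF-AFC read by fluorescence (Ex/Em 405/510) after 60 min at room temperature; AC50 from Hill fits.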

[7] = MultiTox-Fluor Cytotoxicity Assay - LYMP1-002 - Dead Cells (AID 960);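 also: 0% = DMSO and 100% = tetraoctylammonium bromide; nearly all actives have a fitted effect of over 60% in size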
How it was run: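 Human lymphoblastoid cells (LYMP1-002), 2500/well in complete medium, were exposed to compounds for 16 hr at 37 C. Dead-cell protease activity was read as bis-AAF-R110 fluorescence (Ex/Em 485/520), normalized to DMSO and 15 uM tetraoctylammonium bromide; AC50 from Hill fits.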

[8] = MultiTox-Fluor Cytotoxicity Assay - LYMP1-003 - Live Cells (AID 962);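 also: 0% = DMSO only and full loss = 92 µM tetraoctylammonium bromide; cytotoxic hits lower the live-cell protease signal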
How it was run: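 LYMP1-003 human lymphoblastoid cells (2500/well) in complete medium were preincubated 5 hr at 37 C, then exposed to compounds for 16 hr at 37 C. Live-cell protease cleavage of GF-AFC read by fluorescence (Ex/Em 405/510); AC50 from Hill fits.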

[9] = Cell Viability - LYMP1-003 - Assay at 24 hr (AID 963);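 also: plate controls were DMSO only for no effect and tetraoctylammonium bromide positive control for full effect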
How it was run: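 Human lymphoblastoid LYMP1-003 cells (2500/well) were rested 5 hr at 37 C, then exposed to compounds in complete medium for 24 hr at 37 C. Cellular ATP was quantified by CellTiter-Glo luminescence, and AC50 values came from Hill fits of concentration-response data.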

[10] = Cell Viability - LYMP1-003 - Assay at 40 hr (AID 964); also: % is scaled to controls: 0 for no effect and ±100 for the full control effect; nearly all actives have a fitted effect of over 60% in size
How it was run: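 Human lymphoblastoid LYMP1-003 cells, 2500/well in complete medium, rested 5 hr at 37 C, then exposed to compounds for 40 hr at 37 C. Viability read as intracellular ATP by CellTiter-Glo luminescence; AC50 from Hill fits of concentration-response data.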

[11] = Cell Viability - LYMP2-003 (AID 965);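 also: cells exposed to compounds for 24 h before reading; 0% = DMSO only and full effect = 92 µM tetraoctylammonium bromide; nearly all actives have a fitted effect of over 50% in size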
How it was run: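 CellTiter-Glo luminescence quantified ATP loss after 24 h compound treatment of LYMP2-003 lymphoblastoid cells at 37 C. Titration series were fitted with the standard Hill equation to give AC50.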

[12] = Cell Viability - LYMP2-004 (AID 966);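 also: plate controls were DMSO only for no effect and tetraoctylammonium bromide control for full effect; nearly all actives have a fitted effect of over 65% in size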
How it was run: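 Human lymphoblastoid cells (2500/well) in complete medium were treated with compounds for 24 hr at 37 C, then intracellular ATP was measured by CellTiter-Glo luminescence. AC50 values came from Hill-equation fits of concentration-response data.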

[13] = Cell Viability - LYMP2-005 (AID 967);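 also: plate controls were DMSO only for no effect and 92 µM tetraoctylammonium bromide control for full effect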
How it was run: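 LYMP2-005 human lymphoblastoid cells (2500/well) were treated with compounds for 24 h at 37 C. Intracellular ATP was then measured by CellTiter-Glo luminescence after 30 min at room temperature. AC50 values came from Hill-equation fits of qHTS concentration-response data.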

[14] = Cell Viability - LYMP2-009 (AID 968);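 also: 0% = DMSO alone and the full-kill end = tetraoctylammonium bromide at 92 µM; nearly all actives have a fitted effect of over 55% in size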
[15] = Cell Viability - LYMP2-011 (AID 969);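 also: 0% = DMSO only and full inhibition = 92 µM tetraoctylammonium bromide; nearly all actives have a fitted effect of over 60% in size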
How it was run: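 Human lymphoblastoid cells (2500/well) were plated in complete medium, preincubated 5 hr at 37 C, then exposed to compounds for 24 hr at 37 C. Intracellular ATP was read by CellTiter-Glo luminescence, and AC50 came from Hill-equation concentration-response fits.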

[16] = Cell Viability - LYMP2-013 (AID 970);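 also: 0% = DMSO only and full inhibition = tetraoctylammonium bromide control; nearly all actives have a fitted effect of over 55% in size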
How it was run: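 Human lymphoblastoid cells, 2500/well, were preincubated 5 hr at 37 C, then treated with compounds for 24 hr at 37 C in complete medium. Intracellular ATP was read by CellTiter-Glo luminescence; AC50 from Hill-equation fits of concentration-response data.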

[17] = Cell Viability - LYMP2-015 (AID 971);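 also: 0% = DMSO only and full effect = 92 µM tetraoctylammonium bromide; nearly all actives have a fitted effect of over 55% in size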
How it was run: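 Human lymphoblastoid cells (2500/well) in complete medium were preincubated 5 hr at 37 C, then compound-treated 24 hr at 37 C. Intracellular ATP was read by CellTiter-Glo luminescence after 30 min at room temperature; AC50 came from Hill-equation concentration-response fits.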

[18] = Cell Viability - LYMP2-017 (AID 972); also: % is scaled to controls: 0 for no effect and ±100 for the full control effect; nearly all actives have a fitted effect of over 55% in size
How it was run: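 Human lymphoblastoid cells (2500/well) were seeded in complete medium, held 5 hr at 37 C, then exposed to compounds for 24 hr at 37 C. Intracellular ATP was read by CellTiter-Glo luminescence after 30 min at room temperature, with AC50 values from Hill-equation fits.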

[19] = Cell Viability - LYMP2-019 (AID 973)
How it was run: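 Human lymphoblastoid cells were seeded at 2500 cells/well, preincubated 5 hr at 37 C, then exposed to compounds for 24 hr at 37 C in complete medium. Intracellular ATP was measured by CellTiter-Glo luminescence; AC50 from Hill fits.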

[20] = Cell Viability - LYMP2-021 (AID 974)
How it was run: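 Human lymphoblastoid cells (2500/well) were preincubated 5 hr at 37 C, then exposed to compounds for 24 hr at 37 C in complete medium. Intracellular ATP was read by CellTiter-Glo luminescence; AC50 came from Hill-equation fits of concentration-response data.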

[21] = Cell Viability - LYMP2-023 (AID 975)
How it was run: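 Human lymphoblastoid cells (2500/well) were preincubated 5 hr at 37 C, then exposed to compounds for 24 hr at 37 C in complete medium. Cellular ATP was read by CellTiter-Glo luminescence, and AC50 came from Hill-equation fits.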

[22] = Cell Viability - LYMP2-025 (AID 976);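 also: plate controls were DMSO only for no effect and tetraoctylammonium bromide control for full effect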
How it was run: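 Human lymphoblastoid LYMP2-025 cells (2500/well) were pre-incubated 5 hr at 37 C, then treated with compounds for 24 hr at 37 C in complete medium. Viability was read as intracellular ATP by CellTiter-Glo luminescence; AC50 from Hill fits.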

Clc1cc(Cl)c(-c2cc(Cl)c(Cl)cc2Cl)cc1Cl
inactive: outcome [1] | caspase-3 activation [2] -3.51% [at 91.7 µM] | Potency [3] | Potency [4] | Potency [5] | outcome [6] | Potency [7] | Potency [8] | Potency [9] | Potency [10] | Potency [11] | Potency [12] | Potency [13] | Potency [14] | Potency [15] | Potency [16] | Potency [17] | Potency [18] | Potency [19] | Potency [20] | Potency [21] | Potency [22]

Reference: PubChem BioAssay (NCATS)
